Experimental data as given in PubChem BioAssay (EPA / NIEHS).
Records with an inconclusive call do not appear. More than one record can exist for a structure, and the calls need not agree. The source made the active and inactive calls. How the source made its calls, unless noted: active means hit-call score of the fitted dose curve at least 0.9, where 1 is the maximum; inconclusive means response in the unintended direction; inactive means score below 0.9.

Assays:
[1] = Tanguay_ZF_120hpf_SNOU_legacy: (Legacy) Oregon State University Tanguay Lab 120 Hour Post-fertilization zebrafish Assay for Snout Malformation (AID 2283637)
Summary of the method: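 Binary brightfield scoring of snout malformation at 120 hpf. Dechorionated 5D wild-type embryos, one per well, static exposure from 6 hpf at 28C, sealed and dark; final DMSO 0.64% (vol/vol), DMSO as baseline; 5uM trimethyltin chloride positive control.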

[2] = Tanguay_ZF_120hpf_JAW_legacy: (Legacy) Oregon State University Tanguay Lab 120 Hour Post-fertilization zebrafish Assay for Jaw Malformation (AID 2283638);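 on AC50: active means more embryos with jaw malformation than DMSO controls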
Summary of the method: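 Dechorionated Tropical 5D wild-type zebrafish embryos, one per well, exposed statically from 6 hpf to 120 hpf at 28C in 0.64% DMSO. Jaw malformation was scored by brightfield microscopy as present or absent. It was not scored in dead embryos.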

[3] = Tanguay_ZF_120hpf_OTIC_legacy: (Legacy) Oregon State University Tanguay Lab 120 Hour Post-fertilization zebrafish Assay for Otic Vesicle Malformation (AID 2283639)
Summary of the method: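 Binary scoring of otic vesicle defects at 120 hpf in zebrafish (Tropical 5D) held under static exposure at 28C, sealed and shaded, with final DMSO 0.64%. Embryos dying by 24 or 120 hpf excluded; fitted positively against DMSO.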

[4] = Tanguay_ZF_120hpf_PE_legacy: (Legacy) Oregon State University Tanguay Lab 120 Hour Post-fertilization zebrafish Assay for Pericardial Edema (AID 2283640);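 on AC50: potency for increased incidence of pericardial edema versus DMSO baseline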
Summary of the method: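 Tropical 5D wild-type zebrafish embryos were statically exposed until 120 hpf at 28C, with 0.64% DMSO final. Pericardial edema was scored by brightfield as present or absent; endpoints were not scored in dead embryos.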

[5] = Tanguay_ZF_120hpf_BRAI_legacy: (Legacy) Oregon State University Tanguay Lab 120 Hour Post-fertilization zebrafish Assay for Brain Malformation (AID 2283641)
Summary of the method: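 Tropical 5D wild-type zebrafish embryos exposed statically until 120 hpf at 28C, 0.64% DMSO final, sealed and dark. Brain malformation scored present/absent by brightfield at 120 hpf; dead embryos excluded. Trimethyltin chloride 5uM positive control.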

[6] = Tanguay_ZF_120hpf_SOMI_legacy: (Legacy) Oregon State University Tanguay Lab 120 Hour Post-fertilization zebrafish Assay for Somite Malformation (AID 2283647)
Summary of the method: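 Dechorionated Tropical 5D wild-type zebrafish embryos, one per well from 6 hpf, statically exposed at 28C to 120 hpf in 0.64% DMSO; somite malformation scored present/absent by brightfield; trimethyltin 5 uM positive control; dead embryos not scored.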

[7] = Tanguay_ZF_120hpf_PFIN_legacy: (Legacy) Oregon State University Tanguay Lab 120 Hour Post-fertilization zebrafish Assay for Pectoral Fin Malformation (AID 2283648);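 further: each larva judged yes or no for fin defect by brightfield with dead larvae skipped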
Summary of the method: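 Binary pectoral fin malformation call at 120 hpf by brightfield microscopy; 5D wild-type zebrafish, chorion removed at 4 hpf, one embryo per well from 6 hpf, static exposure at 28C; DMSO (0.64% final) as baseline.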

[8] = Tanguay_ZF_120hpf_CFIN_legacy: (Legacy) Oregon State University Tanguay Lab 120 Hour Post-fertilization zebrafish Assay for Caudal Fin Malformation (AID 2283649)
Summary of the method: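 Dechorionated Tropical 5D wild-type embryos, one per well from 6 hpf, static exposure to 120 hpf at 28C in 0.64% DMSO. Caudal fin malformation scored by brightfield as present/absent; not scored in dead embryos.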

[9] = Tanguay_ZF_120hpf_PIG_legacy: (Legacy) Oregon State University Tanguay Lab 120 Hour Post-fertilization zebrafish Assay for Pigmentation Malformation (AID 2283650)
Summary of the method: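 Brightfield scoring of pigmentation malformation at 120 hpf, recorded as binary present/absent per larva. Exposure: dechorionated 5D wild-type embryos, one per well, static from 6 hpf at 28C, final DMSO 0.64% (vol/vol). Dead embryos not scored.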

[10] = Tanguay_ZF_120hpf_CIRC_legacy: (Legacy) Oregon State University Tanguay Lab 120 Hour Post-fertilization zebrafish Assay for Circulatory Malformation (AID 2283651)
Summary of the method: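 Binary circulatory malformation call at 120 hpf by brightfield imaging of zebrafish larvae; chorion removed at 4 hpf, static exposure from 6 hpf in sealed dark plates at 28C, final DMSO 0.64%; non-mortality endpoints skipped if embryo died.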

[11] = Tanguay_ZF_120hpf_SWIM_legacy: (Legacy) Oregon State University Tanguay Lab 120 Hour Post-fertilization zebrafish Assay for Swim Bladder Malformation (AID 2283654);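 further: swim bladder malformation in each larva scored yes or no under brightfield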
Summary of the method: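 Tropical 5D embryos dechorionated at 4 hpf; 1 embryo/well from 6 hpf; static, sealed, dark exposure at 28C until 120 hpf; final DMSO 0.64%; 5uM trimethyltin chloride positive control; swim bladder defect recorded yes/no; dead embryos not scored.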

[12] = Tanguay_ZF_120hpf_TRUN_legacy: (Legacy) Oregon State University Tanguay Lab 120 Hour Post-fertilization zebrafish Assay for Truncated Body (AID 2283655)
Summary of the method: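 Dechorionated Tropical 5D wild-type embryos placed singly from 6 hpf and statically exposed to 120 hpf at 28C, final DMSO 0.64%. Truncated body scored as present/absent by brightfield; not scored in dead embryos.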

[13] = Tanguay_ZF_120hpf_NC_legacy: (Legacy) Oregon State University Tanguay Lab 120 Hour Post-fertilization zebrafish Assay for Notochord and Tail Malformation (AID 2283656)
Summary of the method: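 Binary scoring of notochord distortion by brightfield microscopy; embryos dying were not scored. Wild-type Tropical 5D embryos, chorion removed, exposed singly and statically from 6 to 120 hpf, 28C, sealed, 0.64% DMSO.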

[14] = read-out: Broad substrate specificity ATP-binding cassette transporter ABCG2 (Homo sapiens) (UniProt Q9UNQ0); assay: CLD_ABCG2_6hr: CellzDirect (CLD) Gene Expression Assay for ABC Transporter (ABCG2) at 6 hours (AID 2283660)
Summary of the method: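 ABCG2 mRNA induction measured by qNPA chemiluminescence in human primary hepatocyte cultures, 6 h post-dose. Chemicals tested at several concentrations against a 0.2% DMSO vehicle; positive-direction fit relative to DMSO.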

[15] = read-out: kallikrein-3 (KLK3), KLK3 (gene 354); assay: LTEA_HepaRG_KLK3: Life Technologies and Expression Analysis (LTEA) Assay for kallikrein-3 (KLK3) using HepaRG (AID 2283652; active means hit-call score of the fitted dose curve at least 0.9, where 1 is the maximum; inactive means score below 0.9); conditions: mRNA level, 48 h; actives raise or lower the signal
Summary of the method: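 KLK3 transcript levels were measured by TaqMan qRT-PCR with normalisation to three housekeeping genes. HepaRG cultures received chemicals for 48 h at up to 100 uM (half-log, 8 points, 0.5% DMSO vehicle), fitted in both directions against DMSO.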

[16] = read-out: solute carrier (SLC22A6), SLC22A6 (gene 9356); assay: LTEA_HepaRG_SLC22A6: Life Technologies and Expression Analysis (LTEA) Assay for solute carrier (SLC22A6) using HepaRG (AID 2283653; active means hit-call score of the fitted dose curve at least 0.9, where 1 is the maximum; inactive means score below 0.9); conditions: mRNA level, 48 h; actives raise or lower the signal
Summary of the method: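 Differentiated HepaRG cells exposed 48 h in serum-free induction medium to 8 half-log concentrations, top 100 uM, in 0.5% DMSO; SLC22A6 mRNA by Fluidigm qRT-PCR normalized to ACTB, GAPDH, POLR2A, fitted bidirectionally versus DMSO.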

[17] = read-out: solute carrier (SLC10A1), SLC10A1 (gene 6554); assay: LTEA_HepaRG_SLC10A1: Life Technologies and Expression Analysis (LTEA) Assay for solute carrier (SLC10A1) using HepaRG (AID 2283657; active means hit-call score of the fitted dose curve at least 0.9, where 1 is the maximum; inactive means score below 0.9); conditions: mRNA level, 48 h; actives raise or lower the signal
Summary of the method: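 HepaRG, 48 h exposure, 8-pt half-log curve from 100 uM in 0.5% DMSO, duplicates. Read-out: TaqMan qRT-PCR of SLC10A1 mRNA, normalized to three housekeeping genes. Gain/loss fit vs DMSO baseline.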

[18] = read-out: matrix metalloproteinase-1 (MMP1), MMP1 (gene 4312); assay: LTEA_HepaRG_MMP1: Life Technologies and Expression Analysis (LTEA) Assay for matrix metalloproteinase-1 (MMP1) using HepaRG (AID 2283658; active means hit-call score of the fitted dose curve at least 0.9, where 1 is the maximum; inactive means score below 0.9); conditions: mRNA level, 48 h; actives raise or lower the signal
Summary of the method: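 Differentiated human HepaRG cells, 48 h post-plating in serum-free induction medium, were exposed 48 h to eight half-log concentrations topping at 100 uM in 0.5% DMSO, duplicate. MMP1 mRNA measured by Fluidigm TaqMan qRT-PCR, normalized to ACTB, GAPDH, POLR2A; bidirectional fits versus DMSO.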

[19] = read-out: ABC Transporter (ABCB1), ABCB1 (gene 5243); assay: CLD_ABCB1_6hr: CellzDirect (CLD) Gene Expression Assay for ABC Transporter (ABCB1) at 6 hours (AID 2283659);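 further: hits raise ABCB1 transcript above the DMSO vehicle baseline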
Summary of the method: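 ABCB1 transcript measured by quantitative nuclease protection assay, chemiluminescent read-out, 6 h after dosing human hepatocyte cultures (0.2% DMSO vehicle, daily redosing). Activity fitted as increase over DMSO baseline; cytotoxicity flagged by phase-contrast morphology.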

Measured: AC50

Chain of Broad substrate specificity ATP-binding cassette transporter ABCG2 (Homo sapiens) (Q9UNQ0 whole entry, looked up): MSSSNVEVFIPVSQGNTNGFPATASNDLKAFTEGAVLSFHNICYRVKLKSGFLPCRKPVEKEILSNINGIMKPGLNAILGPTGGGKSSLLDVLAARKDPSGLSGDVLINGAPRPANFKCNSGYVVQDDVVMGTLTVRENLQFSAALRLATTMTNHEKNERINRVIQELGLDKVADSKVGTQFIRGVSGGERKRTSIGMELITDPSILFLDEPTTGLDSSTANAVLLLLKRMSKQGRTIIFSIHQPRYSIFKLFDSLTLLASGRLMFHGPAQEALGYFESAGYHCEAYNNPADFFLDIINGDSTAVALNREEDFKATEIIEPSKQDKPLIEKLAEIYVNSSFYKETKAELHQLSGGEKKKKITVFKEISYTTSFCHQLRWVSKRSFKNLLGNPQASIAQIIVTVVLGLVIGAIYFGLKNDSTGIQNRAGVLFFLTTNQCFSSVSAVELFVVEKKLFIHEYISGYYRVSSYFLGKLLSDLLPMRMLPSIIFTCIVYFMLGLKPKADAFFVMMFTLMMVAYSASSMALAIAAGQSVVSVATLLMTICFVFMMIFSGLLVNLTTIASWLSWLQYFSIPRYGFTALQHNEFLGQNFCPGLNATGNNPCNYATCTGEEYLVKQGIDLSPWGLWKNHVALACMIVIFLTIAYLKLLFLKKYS

COC(=O)N(OC)c1ccccc1COc1ccn(-c2ccc(Cl)cc2)n1
not listed: [15] | [16] | [17] | [18] | [19]
inactive: all other assays above

OC(c1ccc(Cl)cc1)(c1cncnc1)c1ccccc1Cl (centres undefined)
active: [17] 24.1 µM | [18] 59.8 µM
not listed: [10] | [12]
inactive: all other assays above

CO/C=C(/C(=O)OC)c1ccccc1Oc1cc(Oc2ccccc2C#N)ncn1
inactive: [1] | [2] | [3] | [4] | [5] | [6] | [7] | [8] | [9] | [10] | [16] | [11] | [12] | [13] | [18] | [19] | [14]
active: [4] 5.47 µM | [17] 78.6 µM

CNC(=O)ON=CC(C)(C)SC
active: [4] 2.81 µM | [12] 1.07 µM
not listed: [14] | [15] | [16] | [17] | [18] | [19]
inactive: all other assays above

O=C(O)COc1nc(Cl)c(Cl)cc1Cl
not listed: [13] | [15] | [16] | [17] | [18]
inactive: all other assays above

CCCC1COC(Cn2cncn2)(c2ccc(Cl)cc2Cl)O1 (centres undefined)
active: [1] 25.2 µM | [2] 25.2 µM | [4] 30.4 µM | [5] 30.2 µM
not listed: [14] | [15] | [16] | [17] | [18]
inactive: all other assays above

CCc1nn(C)c(C(=O)NCc2ccc(C(C)(C)C)cc2)c1Cl
active: [1] 6.18 µM | [2] 4.39 µM | [4] 5.67 µM
not listed: [15] | [16] | [17] | [18] | [19]
inactive: all other assays above

Cc1ccc(-c2c(Cl)nc(C#N)n2S(=O)(=O)N(C)C)cc1
not listed: [15] | [16] | [17] | [18]
inactive: all other assays above

CCNc1nc(Cl)nc(NC(C)C)n1
not listed: [15] | [16] | [17] | [18]
inactive: all other assays above

CCOC(=O)C(Cl)Cc1cc(-n2nc(C)n(C(F)F)c2=O)c(F)cc1Cl (centres undefined)
active: [1] 4.26 µM | [2] 5.22 µM | [3] 1.82 µM | [4] 2.58 µM | [5] 2.91 µM | [6] 2.22 µM | [7] 2.19 µM | [8] 5.09 µM | [9] 1.88 µM
inactive: [10] | [11] | [12] | [13] | [19]

COc1nc(NC(C)C)nc(NC(C)C)n1
not listed: [15] | [16] | [17] | [18]
inactive: all other assays above
